Screening results (PubChem)
Nrf2 block = Nrf2 pathway inhibition | A549 ARE-Fluc reporter, luciferase luminescence, 18-24 h | Potency, µM (top dose mostly 46 µM), inactives show at the top dose activity change, negative = inhibition, usual class: inhibitors | 360,000 tested, 2.1% active; note: % is set by controls: 0 for no effect and ±100 for the full control effect; nearly all actives have a fitted effect of over 60% in size
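A549 ARE_Fluc cells, 5000/well, 5% FBS OPTI-MEM; compounds in dose-response, 18-24 h at 37 °C/5% CO2; CellTiter-Fluor viability read (Ex 405/Em 525), then BugLite luciferase luminescence = Nrf2 activity.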
TrxR1 substrate = substrates of rat thioredoxin reductase 1; O89049; purified TrxR1 substrate turnover, NADPH consumption readout; Potency, µM (top dose mostly 114 µM), without a hit: top-dose activity change, negative = substrate turnover; 390,000 tested, 0.01% active; note: % is set by controls: 0 for no effect and ±100 for the full control effect; nearly all actives have a fitted effect of over 50% in size
Target sequence (O89049 whole entry, looked up): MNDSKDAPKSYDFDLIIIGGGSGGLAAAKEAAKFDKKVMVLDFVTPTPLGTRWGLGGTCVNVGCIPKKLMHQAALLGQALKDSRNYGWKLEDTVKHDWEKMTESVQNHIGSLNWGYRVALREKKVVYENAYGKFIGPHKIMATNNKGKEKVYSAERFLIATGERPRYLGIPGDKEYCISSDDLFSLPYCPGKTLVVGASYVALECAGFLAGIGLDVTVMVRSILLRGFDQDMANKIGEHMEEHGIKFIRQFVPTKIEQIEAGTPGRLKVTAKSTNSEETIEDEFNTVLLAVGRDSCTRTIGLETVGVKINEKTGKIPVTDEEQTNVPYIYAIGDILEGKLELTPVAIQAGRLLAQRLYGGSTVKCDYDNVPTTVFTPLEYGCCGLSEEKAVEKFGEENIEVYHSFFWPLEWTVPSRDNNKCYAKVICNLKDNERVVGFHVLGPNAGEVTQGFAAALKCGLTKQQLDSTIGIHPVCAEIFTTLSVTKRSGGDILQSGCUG
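Rat TrxR1, dispensed at 90 nM, was prereduced with 400 uM NADPH (final) for 5 min at ~22 deg C, then incubated with compound 15 min before 400 uM selenite. A first-read NADPH fluorescence drop versus no-compound background flagged substrates.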
A549 tox = kills or reduces viability of A549 cells in Nrf2 counter-screen; A549 ARE-Fluc cells, CellTiter-Fluor viability, 18-24 h; Potency, µM (titrated, usually from 46 µM), for inactives: at the top dose activity change, negative = cytotoxicity, actives largely listed as inhibitors; 390,000 tested, 0.16% active; AID 504648; note: % is set by controls: 0 for no effect and ±100 for the full control effect
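A549 ARE-Fluc cells in 5% FBS OPTI-MEM, 5000 cells/well, rested 2 h then exposed to compounds in concentration-response for 18-24 h at 37 °C. Viability by CellTiter-Fluor fluorescence (Ex 405/Em 525) after 30 min; luciferase luminescence (BugLite, 15 min, RT) read afterwards.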
Mito fusion yeast = blocks mitochondrial division or promotes mitochondrial fusion; S. cerevisiae fusion-defective mutant growth rescue, CellTiterGlo 48 h; Potency, µM (top dose mostly 46.1 µM), for inactives: at the top dose growth rescue (activation), actives largely listed as activators; 320,000 tested, 0.23% active; AID 485298; note: % of control where 0% means no effect; nearly all actives have a fitted effect of over 45% in size
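Yeast fusion mutant, YPEG (non-fermentable carbon), compound, 48 h at 37C non-permissive; CellTiterGlo added, 10 min RT, luminescence read. Rescued growth = division inhibition.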
rTrxR1 inhibitor = rat TrxR1 inhibition | Potency, µM (series often up to 114 µM), for inactives: at the highest dose activity change, negative = inhibition, most hits filed as inhibitors | recombinant rTrxR1, NADPH fluorescence consumption, selenite substrate | 390,000 tested, 1% active; note: % is set by controls: 0 for no effect and ±100 for the full control effect; nearly all actives have a fitted effect of over 65% in size
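Rat TrxR1 (90 nM in the dispensed reagent) was pre-reduced with 400 uM NADPH for 5 min at room temperature, then incubated with compound for 15 min. After 400 uM selenite was added, NADPH fluorescence (Ex 340/Em 450 nm) was followed for 8 min.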
mIDH1 inhibitor = inhibitors of human mutant IDH1 R132H; IDH1-R132H enzyme, NADPH consumption, diaphorase/resazurin fluorescence; 390,000 tested, 0.093% active; Potency, µM (titrated, usually from 76.6 µM), for the others: at the top dose activity change, negative = inhibition, hits mostly inhibitors; O75874; AID 602179; note: % is set by controls: 0 for no effect and ±100 for the full control effect; nearly all actives have a fitted effect of over 65% in size
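IDH1-R132H (0.5 ug/mL dispensed) in pH 7.5 Tris buffer was preincubated 30 min with compound, then given a substrate mix of 0.016 mM NADPH and 2 mM alpha-KG for 80 min at room temperature; remaining NADPH was read by diaphorase/resazurin fluorescence.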
Starred values were filed as active, the others as inactive; ? = inconclusive; . = no result shown; ! = repeats disagree; [ ] = dose if it differs, or a comment. Compounds with a hit are over-represented: about 3.1% of the library has one in this group of screens. Calls come from the whole dose curve; as a rule, active = well fitted curve in the direction sought with a large enough effect; inconclusive = small, poorly fitted or top-dose-only effect, or another doubt; inactive = no such curve, though single readings can be large; an effect the other way counts as inactive or inconclusive. Potency is the fitted concentration of half-maximal effect.

SMILES	Nrf2 block	TrxR1 substrate	A549 tox	Mito fusion yeast	rTrxR1 inhibitor	mIDH1 inhibitor
COc1ccc(OCc2nnc(SCC(=O)N3CCCc4ccccc43)n2-c2ccc(C)cc2)cc1	23µM*	-2%	?	23%	20%	-4%
Cc1ccc(CNC(=O)C2CCN(C(=O)c3cnn(-c4ccccc4)c3-n3cccc3)CC2)cc1	?	0%	-14%	.	6%	.
Cc1cc(C(=O)N2CCc3c([nH]c4ccccc34)C2c2cccc(Cl)c2)nn1C (stereo unspecified)	-24%	-8%	-7%	5µM*	5%	12%
O=C(CCl)Nc1cccc(S(=O)(=O)NC2=NCCC2)c1	-3%	4%	?	-2%	28µM*	2%
CCOc1ccc(-n2c(SCC(=O)Nc3cccc(Cl)c3)nc3c(oc4ccccc43)c2=O)cc1	-12%[9.27 µM]	14%[2.29 µM]	6%	.	26%	-21%
COc1ccc(OC)c(CNC(=O)c2cc3c(=O)oc4ccc(C)cc4c3s2)c1	22%	16%	0%	.	39%	-6%
CCOc1ccc(-c2nnc(SCC(=O)Nc3cc(C)ccc3OC)o2)cc1	?	-1%	10%	.	28µM*	7%
CN(C)CCCN(C(=O)c1ccc([N+](=O)[O-])o1)c1nc2cc3c(cc2s1)OCO3	26%	-7%	?	-1%	50µM*	17%
COc1ccc(OC)c(C(C)NC(=S)NC2CCCCC2)c1 (stereo unspecified)	18µM*	-4%	0%	-15%	10%	24%
COC(=O)c1c(NC(=O)CN2C(=O)NC3(CCCCC3C)C2=O)sc2c1CCC2 (stereo unspecified)	16µM*	2%	-14%	19%	9%	5%
O=C(Oc1ccc(=O)n(-c2ccccc2)n1)c1ccc(Cl)cc1	-9%	6%[57.1 µM]	-9%	3%	?	2%
CCOc1ccc(CCNC(=O)c2c3c(nc4ccccc24)C(=O)N(C2CCCCC2)C3)cc1	-27%	-4%[57.1 µM]	-24%	.	8%[57.1 µM]	-12%
COc1ccc(-c2nc(C#N)c(NCCCN(C)C)o2)cc1OC	-3%	344%	14%	-2%	46%	9%
Cc1cc(NC(=O)c2ccc(F)cc2F)n(-c2nc3ccccc3[nH]2)n1	.	8%[2.29 µM]	9%	0%	5%[2.29 µM]	-5%
CCCCn1c(/C=C/c2ccco2)nc2ccccc21	24%	5%	8%	8%	50µM*	7%
O=C1NN(c2ccccc2)C(=O)C1=Cc1ccccc1	.	.	.	.	.	-15%
COc1cccc(N2CC(NC(=O)c3cccs3)CC2=O)c1 (stereo unspecified)	.	5%[57.1 µM]	8%	.	29%[57.1 µM]	19%
CCOc1ccc(CNS(=O)(=O)c2cc3c(cc2C)NC(=O)CO3)cc1OC	.	-5%[57.1 µM]	9%	.	5%[57.1 µM]	-17%
COc1cc2ccccc2cc1C(=O)N1CCCC1	?	6%	1%	-3%	11%	-5%
Cc1cc(C)n(Cc2ccc(C(=O)Nc3cccc(Br)c3)o2)n1	23µM*	-2%	?	?	-6%	1%
Cc1cc(Cl)n2c(nc3ccccc32)c1C#N	?	14%[57.1 µM]	?	-2%	7.1µM*	-17%
Cc1ccc(NCCC(=O)c2cccc([N+](=O)[O-])c2)c(C)c1	0%	2%[57.1 µM]	9%	0%	3.2µM*	-1%
Cc1noc(C)c1-c1ccc2ncnc(NCc3ccc4c(c3)OCO4)c2c1	-19%	.	4%	.	.	.
COc1ccc(OC)c(CNC(=O)Cc2ccc(NC(=O)N3CCCCc4ccccc43)cc2)c1	14%	1%[57.1 µM]	0%	.	7%[57.1 µM]	-11%
c1ccc(-c2nc3ccccc3nc2-c2ccccn2)nc1	15%	-14%	-2%	-4%	-4%	2%
SMILES	Nrf2 block	TrxR1 substrate	A549 tox	Mito fusion yeast	rTrxR1 inhibitor	mIDH1 inhibitor
COc1ccccc1/C=C/c1cnccn1	.	9%	.	.	-13%	.
COc1ccc(CC(=O)OCCc2cc3cc(OC)c(OC)cc3c(=O)o2)cc1	0%	2%	3%	25%	18µM*	-2%
CCC(c1ccc(O)c(O)c1)C(CC)c1ccc(O)c(O)c1 (stereo unspecified)	?	5%	-11%	.	7.9µM*	-10%
CN(CC(=O)Nc1ccccc1Cl)C(=O)c1cccc(S(=O)(=O)N2CCN(Cc3ccccc3)CC2)c1	15µM*	0%	-5%	4%	9%	3%
O=c1[nH]c2c(s1)C(c1ccco1)C1C3CCC(C3)C1S2 (stereo unspecified)	-26%	-10%	-15%	-2%	45µM*	-3%
O=C(c1ccco1)c1cn(CCOc2ccc(F)cc2)c2ccccc12	23µM*	-3%	-27%	.	24%	-2%
CC(=O)Nc1ccc(S(=O)(=O)N(C)CC(=O)N/N=C/c2ccncc2)cc1	6%	-5%	1%	22µM*	?	8%
C[N+](C)(C)c1ccc(/C=N/Nc2nc(Cl)c(C#N)c(Cl)c2Cl)cc1	7%	-13%	-1%	-6%	71µM*	6%
COc1ccc(CN(CCC(c2ccc3c(c2)OCO3)c2ccccc2OC)C(C)=O)cc1 (stereo unspecified)	?	3%	-6%	.	25%	0%
Cc1cc(NC(=O)c2sc(Nc3ccc(F)c(Cl)c3)nc2N)no1	?	5%[57.1 µM]	-11%	-2%	17%[57.1 µM]	-1%
COc1ccccc1CCNC(=O)Cc1c(C)c2cc(Cl)c(O)cc2oc1=O	3%	964%	1%	.	79µM*	11%
Cc1ccc(NC(=O)c2ccccc2NS(=O)(=O)c2ccc(F)cc2)cc1S(=O)(=O)N1CCCCC1	23µM*	17%	?	-13%	17%	-4%
CN1c2ccccc2N(C)C1(C)c1ccccc1	7%	-5%	-6%	6%	?	18%
Cc1cn(C)c(CC(=O)Nc2cccc(C#N)c2)c1C(=O)O	.	5%[57.1 µM]	0%	.	14%[57.1 µM]	-11%
OCCC1CN(Cc2nc(-c3ccc(F)cc3)cs2)CCN1CCc1ccccc1 (stereo unspecified)	?	-2%	-14%	11%	6%	1%
Cc1ccc(CNC(=O)c2cc3sccc3n2Cc2ccc(Cl)cc2)cc1	-9%	-4%	-1%	.	11%	0%
OCCN1CCN(c2ncnc3c2c(-c2ccccc2)cn3-c2ccc(F)cc2)CC1	?	-3%	?	3%	-10%[57.1 µM]	1%
O=C(c1ccc2c(=O)n3c(nc2c1)CCCCC3)N1CCN(c2ccc([N+](=O)[O-])cc2)CC1	23µM*	-7%[57.1 µM]	?	-1%	16%[57.1 µM]	-10%
